Env fusion inh – inhibitors of HIV-1 Env-driven cell-cell fusion, primary screen, HeLa-JRFL effector, CEM21 target cells, luciferase. actives 1.1% (n = 360,000). inhibition, % at 12.3 µM;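 active = mean replicate inhibition score of at least 50 and every replicate individually at or above 50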;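 note: 0% = plate neutral controls and 100% = maraviroc near 300 nM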
N-glyco inh – increase of ERlucT glycosylation luciferase signal, primary screen, N-linked glycosylation inhibitor project, D54 ERlucT cells, luminescence, set 2. D54 ERlucT glycosylation luciferase reporter, 24 h; percent of 100 nM tunicamycin response. reporter increase, % at 12.5 µM. actives 0.23% (n = 360,000);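 active = mean luciferase reporter signal, scaled so untreated is 0 and the glycosylation-blocking control 100, at or above a set limit in every replicate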;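 note: luciferase carries N-glycosylation sites so blocking glycosylation raises the light; 0% = median of neutral control wells and 100% = median of 100 nM tunicamycin wells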
EBV LMP1 NFkB – EBV LMP1-driven NF-kappaB luciferase reporter inhibitors, primary screen, cell-based, luminescence, single point | AID 504558, 2011 | LMP1-induced NF-kappaB luciferase reporter cells | inhibition, % at 12.5 µM | actives 0.69% (n = 350,000); in the data active = inhibition above about 41%;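 note: 0% = neutral control wells and 100% = reference inhibitor control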
Shn3 3UTR inh – reduction of Shn3 3'UTR firefly luciferase signal, primary screen, Schnurri-3 inhibitor project, cell-based, Clone20 osteoblasts, set 2; Clone20 osteoblast Shn3 3'UTR firefly luciferase, 24 h; inhibition, % at 12.5 µM; actives 0.52% (n = 360,000);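 active = mean inhibition of at least 75% with every replicate also reaching 75%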;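 note: 0% = median of neutral control wells and 100% = pilot-screen positive control compound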
NSD2 HMT inh – NSD2 histone methyltransferase inhibitors, primary screen, biochemical, AlphaScreen, single concentration, set 2; AID 743445, 2014; NSD2 peptide methylation, 120 min; inhibition, % at 12.5 µM; actives 0.54% (n = 310,000); in the data active = inhibition above about 50%
PAX8 inh HTS – inhibitors of PAX8-driven TPO luciferase reporter, primary screen, RMG-I cells, single concentration | inhibition, % at 12.6 µM | actives 1.2% (n = 360,000) | SteadyGlo, 24 h;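 active = mean replicate inhibition at least 60% with every replicate also reaching 60%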;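 note: luciferase light reporting Pax8 driven TPO promoter activity; plate controls were median of neutral control wells for no effect and mitoxantrone controls for full effect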
Numbers without * were called inactive; ? = inconclusive; · = no result given; [ ] = dose if it differs, or a comment. Hits are enriched below; roughly 2.8% of the tested compounds scored in any of these assays.

SMILES	Env fusion inh	N-glyco inh	EBV LMP1 NFkB	Shn3 3UTR inh	NSD2 HMT inh	PAX8 inh HTS
CNS(=O)(=O)c1cccc(C(=O)OCC(=O)c2ccc3c(c2)OCCO3)c1	?	-1.8	43.2*	-4.9	-2.3	25.0
CCN1C(=C(C#N)C#N)C=Cc2cc(C)ccc21	-33.7	-2.0	4.5	-16.6	-4.0	-4.1
C[C@@H]1CN([C@H](C)CO)C(=O)c2cc(NC(=O)Nc3ccccc3)ccc2O[C@@H](C)CCCCO[C@H]1CN(C)S(=O)(=O)c1ccc(Cl)cc1	42.3[16.7 µM]	·	·	·	·	70.0*
CC(C)Nc1ccc(C(CC(N)=O)NC(=O)c2ccc(Br)cc2)cc1[N+](=O)[O-] (stereo not given)	-0.1	49.4*	19.6	10.4	·	13.3
C[C@H](O)C#Cc1ccc2c(c1)O[C@@H](CN(C)Cc1ccc(-c3ccccc3)cc1)[C@@H](C)CN([C@H](C)CO)S2(=O)=O	·	·	·	·	·	94.3*
Cc1cccc(-c2ccc3ncnc(NCc4cccs4)c3c2)c1	3.9	-3.1	-5.1	11.3	·	64.8*
CCOC(=O)[C@@H]1[C@H]2COc3cc(OC)ccc3[C@H]2N2C(=O)N(c3ccc(C(F)(F)F)cc3)C(=O)[C@]12C	109.0*	-4.8	0.6	-2.6	·	15.2
Cc1ccc2nc(C)c3c(c2c1)OC(C(C)(Cl)Br)C3 (stereo not given)	33.8	-0.6	17.4	50.4	24.9	3.3
CCN(CC)CCNc1ccc(CO)c2oc3cc(Cl)ccc3c(=O)c12	-5.7	34.8*	-8.9	18.9	22.9	7.3
Cc1ccc(S(=O)(=O)N(C)C[C@H]2Oc3c(NC(=O)Nc4ccc5c(c4)OCO5)cccc3C(=O)N([C@@H](C)CO)C[C@@H]2C)cc1	-2.8[16.7 µM]	·	·	·	·	24.7
CCCCCC1CC(=O)C=C(C)C1C(=O)OC (stereo not given)	0.4	1.6	2.9	-0.5	22.1	-9.1
Cc1ccc(C(=O)CN2C(=O)c3ccccc3S2(=O)=O)cc1	77.5*	-19.4	74.4*	54.7	-1.9	70.9*
CCCN(C(=O)CCc1cn(CCC)c2ccccc12)c1ccc(Oc2cccnc2)cc1	69.8*	·	·	·	1.3	-22.3
C[C@@H]1CN([C@@H](C)CO)C(=O)Cc2cc(NS(=O)(=O)c3ccc(F)cc3)ccc2O[C@H]1CN(C)Cc1ccc(Cl)c(Cl)c1	100.3*[16.7 µM]	·	·	·	·	93.3*
N/C(=N\NC(=O)Nc1ccccc1)c1ccccn1	-34.5	-2.0	·	-38.3	-11.7	-184.9
CCCCNC(=O)C[C@H]1C[C@@]2(C(=O)OC)C(=C[C@H](C(C)(C)C)O[C@@H]2C)N(CCC2=CCCCC2)C1=O	72.4*	·	·	·	·	7.4
CC=Cc1ccc2n(c1=O)C[C@H]1[C@H](CO)[C@@H](C(=O)OC)N(Cc3ccccc3)[C@@H]21 (mixture of isomers)	·	·	·	·	·	-7.3
C[C@@H]1CN([C@@H](C)CO)C(=O)Cc2cc(NS(=O)(=O)c3cccs3)ccc2O[C@H]1CN(C)C(=O)Nc1ccc2c(c1)OCO2	-9.2[16.7 µM]	·	·	·	·	·
Cc1ccc(OCC(O)CNC2CCCC2)c(C)c1 (stereo not given)	-4.8	-1.8	-3.0	-43.6	-0.1	2.7
CC(C)(C)NC(=O)C(c1ccc(-c2ccccc2)cc1)n1c(=O)c(-c2ccccc2)nc2ccccc21 (stereo not given)	9.0	·	·	·	·	1.4
CCCOc1ccc2oc(=O)c3c(c2c1)CCCN3C(=O)CN1CCN(C(=O)c2ccco2)CC1	·	·	·	·	4.0	·
COCCN(C(=O)COC(=O)C12CC3CC(CC(Cl)(C3)C1)C2)c1c(N)n(Cc2ccccc2)c(=O)[nH]c1=O	67.9*	-0.7	2.6	7.4	-5.9	4.5
CS(=O)(=O)NNC(=O)C1Cc2c(ccc3ccccc23)O1 (stereo not given)	-7.5	2.6	3.9	6.3	-0.9	20.2
CC(C)N1C(=O)S/C(=C/c2ccc3c(c2)n(C)c(=O)n3C)C1=O	-24.8	9.8	-8.4	2.1	1.7	·
CCc1nc(N2CCCCC2C)c2oc3ccccc3c2n1 (stereo not given)	75.4*	20.1	4.3	25.3	-7.3	·
CC1CN(C(=O)c2cc(-c3ccncc3)nc3ccccc23)CC(C)O1 (stereo not given)	·	45.0*	-10.8	-4.9	-6.5	2.7
O=C1CC(c2cccs2)Cc2nc(NC(=O)C3CC3)ncc21 (stereo not given)	6.0	-1.6	45.3*	·	0.2	-24.5

Compound activity (PubChem)
